Measured values reported in PubChem BioAssay (Tox21).
Records with an inconclusive call do not appear. Where a call stands in place of a potency, no number is given. A number with no mark means an inactive call. Activity calls are given as the source filed them. Unless noted, calls follow the shape of the dose curve; as a rule, active = well fitted curve in the direction sought with a large enough effect in the repeat runs; inconclusive = weak or mixed curves; inactive = no such curve, though single readings can be large; an effect the other way counts as inactive or inconclusive.

Columns and labels:
[1] = qHTS assay to identify small molecule antagonists of the vitamin D receptor (VDR) signaling pathway - cell viability counter screen (AID 743225); also: nearly all actives have a fitted effect of over 50% in size
Method in brief: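 Cytotoxicity counter screen read by CellTiter-Glo luminescence (30 min, room temperature) in the same wells as the VDR-bla antagonist readout. HEK 293T VDR-UAS-bla cells had 16 h at 37C with compound and 3 nM (final) 1-alpha,25-dihydroxyvitamin D3, then 2 h with FRET substrate.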

[2] = qHTS assay to identify small molecule agonists of the NFkB signaling pathway (AID 1159509; active = well fitted curve in the direction sought with a large enough effect in the signal ratio in the repeat runs, not every such curve was filed as active; the % refers to the signal ratio; also: series mostly up to about 61 µM)
Method in brief: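 Agonist activity was read as beta-lactamase-driven FRET change (460 and 530 nm emission, 405 nm excitation) following 1.5 hr substrate loading at room temperature. Beforehand, ME-180 NFkB-bla reporter cells were treated with compounds for 5 hr at 37 C.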

[3] = qHTS assay to identify small molecule agonists of the NFkB signaling pathway - cell viability counter screen (AID 1159515; calls by dose curve; also: series mostly up to about 61 µM; nearly all actives have a fitted effect of over 55% in size)
Method in brief: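 Counter screen run alongside the NFkB-bla agonist assay: ME-180 reporter cells exposed to compounds for 5 hr, then lysed with CellTiter-Glo in the same wells. Luminescence, read after 30 min, reflects viable cells.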

[4] = qHTS assay to identify small molecule agonists of the endoplasmic reticulum stress response signaling pathway (AID 1159516; active = well fitted activation curve with a large enough effect in the signal ratio in the repeat runs, not every such curve was filed as active; the % refers to the signal ratio)
Method in brief: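 For this screen, HeLa cells stably carrying beta-lactamase under the ER stress response element received test compounds, positive controls or DMSO for 5 hr at 37 C; B/G FRET substrate was then added and dual-wavelength emission recorded.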

[5] = qHTS assay to identify small molecule agonists of the endoplasmic reticulum stress response signaling pathway - cell viability counter screen (AID 1159517; calls by dose curve; also: series mostly up to about 61 µM; nearly all actives have a fitted effect of over 50% in size)
Method in brief: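 ESRE-bla HeLa cells (1,500/well) were plated overnight at 37 C and exposed to compounds for 5 hr. After the 2 hr beta-lactamase substrate read, CellTiter-Glo went into the same wells, and luminescence was read after 30 min at room temperature.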

[6] = qHTS assay to identify small molecule antagonists of the retinoid-related orphan receptor gamma (ROR-gamma) signaling pathway - cell viability counter screen (AID 1159520); also: nearly all actives have a fitted effect of over 50% in size
Method in brief: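 Cytotoxicity was read from cellular ATP (CellTiter-Glo luminescence) after 16 hr at 37 C with 1 uM doxycycline induction. The inducer was added 2 hr after compound transfer to Tet-on ROR gamma CHO cells.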

[7] = biological target: Nuclear receptor ROR-gamma (Homo sapiens) (UniProt P51449); experiment: qHTS assay to identify small molecule antagonists of the retinoid-related orphan receptor gamma (ROR-gamma) signaling pathway (AID 1159521; also: top concentration of the series differs between compounds; nearly all actives have a fitted effect of over 50% in size)
Method in brief: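 Antagonist read-out: drop in luminescence (ONE-Glo) from an RORE-LUC reporter in CHO cells with doxycycline-inducible ROR-gamma; 2 hr compound pretreatment, 1 uM doxycycline, 16 hr incubation at 37 C.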

[8] = qHTS assay to identify small molecule agonists of the AP-1 signaling pathway - cell viability counter screen (AID 1159525; calls by dose curve; also: nearly all actives have a fitted effect of over 55% in size)
Method in brief: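 Intracellular ATP by Cell Titer Glo luminescence (30 min, RT) in the same ME-180 AP-1-bla wells after the 5 h compound exposure at 37 °C. Normalised to tetra n-octyl ammonium bromide and DMSO controls.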

[9] = qHTS assay to identify small molecule agonists of the AP-1 signaling pathway (AID 1159526; calls by dose curve)
[10] = biological target: Retinoic acid receptor RXR-alpha (Homo sapiens) (UniProt P19793); experiment: qHTS assay to identify small molecule agonists of the RXR signaling pathway (AID 1159527; calls by dose curve; also: nearly all actives have a fitted effect of over 35% in size; also: potency is read from the fitted curve at half-maximal effect)
Method in brief: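 Agonist-mode beta-lactamase reporter assay: HEK 293T RXR-alpha-UAS-bla cells treated 16 hr at 37 C with compounds, 9-cis retinoic acid as positive control. LiveBLAzer FRET substrate, 405 nm excitation, 460/530 nm emission.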

[11] = qHTS assay to identify small molecule agonists of the RXR signaling pathway - cell viability counter screen (AID 1159529)
Method in brief: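 CellTiter-Glo luminescence gave viability in the wells also read for beta-lactamase. Cells (RXR-alpha-UAS-bla HEK 293T, 2% charcoal-stripped FBS medium) had 5 hr plating, then 16 hr compound exposure at 37 C; tetraoctyl ammonium bromide served as positive control.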

[12] = qHTS assay to identify small molecule antagonists of the retinoid acid receptor (RAR) signaling pathway - cell viability counter screen (AID 1159551); also: nearly all actives have a fitted effect of over 35% in size
Method in brief: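 Measured by luminescent ATP detection, viability reflects C3RL4 cells treated 6 h at 37 C with test chemicals in the presence of 1 uM (final) retinol.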

[13] = qHTS assay to identify small molecule antagonists of the retinoic acid receptor (RAR) signaling pathway (AID 1159552; also: nearly all actives have a fitted effect of over 50% in size)
Method in brief: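 Luminescent RARE reporter read-out in C3RL4 cells: 6 hr co-treatment at 37 C of test compounds with retinol at 1 uM final. Cells plated overnight beforehand; luciferase reagent incubated 30 min at room temperature before reading.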

[14] = qHTS assay to identify small molecule agonists of the retinoic acid receptor (RAR) signaling pathway (AID 1159553)
Method in brief: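 6 hr compound exposure (DMSO vehicle) of overnight-plated C3RL4 RARE-luc cells at 37 C; luminescence quantified after 30 min RT with luciferase reagent.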

[15] = qHTS assay to identify small molecule antagonists of the estrogen related receptor (ERR) signaling pathway - cell viability counter screen (AID 1224818); also: series mostly up to about 46 µM
Method in brief: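 Compounds dissolved in DMSO were applied to ERR cells seeded at 2,000 per well 6 h earlier. Cell viability followed 17.5 h later via 30-min CellTiter-Fluor fluorescence.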

[16] = qHTS assay to identify small molecule antagonists of the estrogen related receptor (ERR) signaling pathway (AID 1224819)
Method in brief: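 Compounds dissolved in DMSO were pin-transferred onto ERR cells that had been plated 6 h earlier, and cells were then incubated 18 h at 37 C; signal was luciferase luminescence via One-Glo.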

[17] = qHTS assay to identify small molecule agonists of the estrogen related receptor (ERR) signaling pathway (AID 1224820)
Method in brief: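 After 6 h plating (2,000 cells/well) and 18 h compound treatment at 37 C, ERR cells were lysed with One-Glo and luminescence read after 30 min at room temperature.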

[18] = tested on: estrogen-related receptor alpha (ERRalpha) with PGC-1alpha coactivator, human; experiment: qHTS assay to identify small molecule antagonists of the estrogen related receptor signaling pathway with the pleiotropic PPARgamma coactivator (PGC) (AID 1224821; calls by dose curve)
Method in brief: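 Luminescence from One-Glo luciferase reagent (30 min, room temperature) measured after 18 h compound treatment at 37 °C. Cells carry the PGC/ERR reporter and were seeded 6 h prior to dosing.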

[19] = qHTS assay to identify small molecule antagonists of the estrogen related receptor signaling pathway with the pleiotropic PPARgamma coactivator (PGC) cell viability counter screen (AID 1224822; also: series mostly up to about 46 µM)
Method in brief: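 Counter screen for cell viability: PGC/ERR cells, 6 h pre-incubation after plating, 17.5 h compound exposure at 37 C, fluorescence from CellTiter-Fluor after 30 min.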

[20] = qHTS assay to identify small molecule agonists of the estrogen related receptor signaling pathway with the pleiotropic PPARgamma coactivator (PGC) (AID 1224823)
Method in brief: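 Luminescence from One-Glo reagent (30 min, room temperature) was read after 18 h compound treatment at 37 C of PGC/ERR cells plated 6 h beforehand; compounds delivered in DMSO by pin tool.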

Retinoic acid receptor RXR-alpha (Homo sapiens), sequence (P19793 whole entry, looked up): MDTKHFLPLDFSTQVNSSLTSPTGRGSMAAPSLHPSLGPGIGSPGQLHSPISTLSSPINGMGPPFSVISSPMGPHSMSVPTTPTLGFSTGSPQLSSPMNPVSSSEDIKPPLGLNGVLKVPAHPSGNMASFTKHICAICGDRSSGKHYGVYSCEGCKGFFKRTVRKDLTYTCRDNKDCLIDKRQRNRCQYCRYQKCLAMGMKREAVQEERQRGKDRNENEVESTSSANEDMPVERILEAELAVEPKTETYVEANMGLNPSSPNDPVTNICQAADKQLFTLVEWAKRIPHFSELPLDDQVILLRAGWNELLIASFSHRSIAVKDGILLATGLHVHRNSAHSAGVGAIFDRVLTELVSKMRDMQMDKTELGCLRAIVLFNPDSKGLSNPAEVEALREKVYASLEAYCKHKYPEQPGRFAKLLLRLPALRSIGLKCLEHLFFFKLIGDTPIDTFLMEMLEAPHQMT

Row | Structure (SMILES) | Potency [1] | outcome [2] | outcome [3] | outcome [4] | Potency [5] | Potency [6] | Potency [7] | Potency [8] | outcome [9] | Potency [10] | Potency [11] | Potency [12] | Potency [13] | Potency [14] | outcome [15] | outcome [16] | outcome [17] | outcome [18] | outcome [19] | outcome [20]
1 | N#CN=C1SCCN1Cc1ccc(Cl)nc1 | inactive | inactive | inactive | inactive | inactive | inactive | inactive | inactive | inactive | 38.9 µM (active) | inactive | inactive | inactive | inactive | – | – | – | – | – | –
2 | N=C(N)[Se] | inactive | inactive | inactive | inactive | inactive | inactive | inactive | inactive | inactive | inactive | inactive | inactive | inactive | inactive | – | – | – | – | – | –
3 | CC[C@@H](CO)NC(=O)[C@@H]1C=C2c3cccc4[nH]cc(c34)C[C@H]2N(C)C1 | inactive | inactive | inactive | inactive | inactive | inactive | inactive | inactive | inactive | inactive | inactive | inactive | inactive | inactive | inactive | inactive | inactive | inactive | inactive | inactive
4 | CC(C)c1ccc(O)cc1 | – | inactive | inactive | inactive | inactive | inactive | inactive | inactive | inactive | inactive | inactive | inactive | inactive | inactive | – | – | – | – | – | –
5 | CCCCCCCCSC(=O)Oc1cc(Cl)nnc1-c1ccccc1 | inactive | inactive | inactive | inactive | inactive | inactive | inactive | inactive | inactive | inactive | inactive | inactive | inactive | inactive | – | – | – | – | – | –
6 | O=C(CCl)NCO | inactive | inactive | inactive | inactive | inactive | inactive | inactive | inactive | inactive | inactive | inactive | inactive | inactive | inactive | – | – | – | – | – | –
7 | CC(C)(O)C(Cl)(Cl)Cl | inactive | inactive | inactive | inactive | inactive | inactive | inactive | inactive | inactive | inactive | inactive | inactive | inactive | inactive | – | – | – | – | – | –
8 | C=C1CC[C@@]2(O)[C@H]3Cc4ccc(O)c5c4[C@@]2(CCN3CC2CC2)[C@H]1O5 | inactive | inactive | inactive | inactive | inactive | inactive | inactive | inactive | inactive | inactive | inactive | inactive | inactive | inactive | – | – | – | – | – | –
9 | C1CN2CCC1CC2 | inactive | inactive | inactive | inactive | inactive | inactive | inactive | inactive | inactive | inactive | inactive | inactive | inactive | inactive | – | – | – | – | – | –
10 | COc1ccc(C=O)cc1O | inactive | inactive | inactive | inactive | inactive | inactive | inactive | inactive | inactive | inactive | inactive | inactive | inactive | inactive | – | – | – | – | – | –
11 | O=P(O)(O)c1ccccc1 | inactive | inactive | inactive | inactive | inactive | inactive | inactive | inactive | inactive | inactive | inactive | inactive | inactive | inactive | – | – | – | – | – | –
12 | CC1NCCOC1c1ccccc1 (centres undefined) | inactive | inactive | inactive | inactive | inactive | inactive | inactive | inactive | inactive | inactive | inactive | inactive | inactive | inactive | – | – | – | – | – | –
13 | CCC(C)C(C)(COC(N)=O)COC(N)=O (centres undefined) | inactive | inactive | inactive | inactive | inactive | inactive | inactive | inactive | inactive | inactive | inactive | inactive | inactive | inactive | – | – | – | – | – | –
14 | COP(=O)(OC)O/C(C)=C/C(=O)N(C)C | – | inactive | inactive | inactive | inactive | inactive | inactive | inactive | inactive | inactive | inactive | inactive | inactive | – | – | – | – | – | – | –
15 | COc1cccc([C@@]2(O)CCCC[C@@H]2CN(C)C)c1 | inactive | inactive | inactive | inactive | inactive | inactive | inactive | inactive | inactive | inactive | inactive | inactive | inactive | inactive | – | – | – | – | – | –
16 | CS(=O)(=O)Cl | inactive | inactive | inactive | inactive | inactive | inactive | inactive | inactive | inactive | inactive | inactive | inactive | inactive | inactive | – | – | – | – | – | –
17 | CC1=C2[C@H]3OC(=O)[C@@H](C)[C@@H]3CC[C@@]2(C)C=CC1=O | inactive | inactive | inactive | inactive | inactive | inactive | inactive | inactive | inactive | inactive | inactive | inactive | inactive | inactive | – | – | – | – | – | –
18 | CCOC(=O)N(C)N=O | inactive | inactive | inactive | inactive | inactive | inactive | inactive | inactive | inactive | inactive | inactive | inactive | inactive | inactive | – | – | – | – | – | –
19 | CCN1CCCC1CNC(=O)C(O)(c1ccccc1)c1ccccc1 (centres undefined) | inactive | inactive | inactive | inactive | inactive | inactive | inactive | inactive | inactive | inactive | inactive | inactive | inactive | inactive | – | – | – | – | – | –
